Results taken from PubChem BioAssay (Tox21).
Results filed as inconclusive are left out. Where a call stands in place of a potency, no number is given. Values without a mark were called inactive. Activity calls are given as the source filed them. Unless noted, the call rests on the fitted dose curve; in most records, active means well fitted curve in the direction sought with a large enough effect in the repeat runs; inconclusive means weak or mixed curves; inactive means no such curve, though single readings can be large; an effect the other way counts as inactive or inconclusive.

What was measured:
[1] = biological target: Aryl hydrocarbon receptor (Homo sapiens) (UniProt P35869); assay: qHTS assay to identify small molecule that activate the aryl hydrocarbon receptor (AhR) signaling pathway (AID 743085); further: nearly all actives have a fitted effect of over 15% in size; further: potency means the concentration at half of the fitted maximal effect;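 on activation: HG2L7.5c1 human HepG2 liver cells with stably integrated DRE-driven firefly reporter; series mostly up to about 70 µM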
Summary of the method: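 Cell line HG2L7.5c1 (human hepatoma, 20× DRE-luc). Plated, 5 h 37C, compound/DMSO added, 24 h 37C. CellTiter-Fluor 30 min 37C → fluorescence; then ONE-Glo 30 min RT → luminescence.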

[2] = qHTS assay to identify small molecule that activate the aryl hydrocarbon receptor (AhR) signaling pathway - cell viability counter screen (AID 743086);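 further: HepG2 liver cells carrying the AhR DRE luciferase reporter; series mostly up to about 70 µM; nearly all actives have a fitted effect of over 45% in size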
Summary of the method: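 Cytotoxicity counter screen: CellTiter-Fluor signal (30 min, 37 C) in 4000 HepG2 cells/well carrying the DRE-luciferase reporter, following 24 h compound exposure at 37 C.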

[3] = biological target: Peroxisome proliferator-activated receptor gamma (Homo sapiens) (UniProt P37231); assay: qHTS assay to identify small molecule agonists of the peroxisome proliferator-activated receptor gamma (PPARg) signaling pathway (AID 743094; active means well fitted activation curve with a large enough effect in the signal ratio in the repeat runs, not every such curve was filed as active; the % refers to the signal ratio; further: potency means the concentration at half of the fitted maximal effect)
Summary of the method: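 Cell-based bla reporter, HEK293H background, PPARg-driven UAS. Pre-incubation 5 h, 37C, 5% CO2. Compound 17 h, 37C. Substrate 1 h RT; fluorescence.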

[4] = qHTS assay to identify small molecule antagonists of the peroxisome proliferator-activated receptor gamma (PPARg) signaling pathway - cell viability counter screen (AID 743194); further: nearly all actives have a fitted effect of over 55% in size
Summary of the method: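 Viability was measured as CellTiter-Glo luminescence in GeneBLAzer PPARg UAS-bla HEK293H cells. These cells had been exposed 17 h at 37 C to compounds together with rosiglitazone at 50 nM final, with the beta-lactamase readout taken in the same wells.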

[5] = qHTS assay for small molecule agonists of the antioxidant response element (ARE) signaling pathway (AID 743202; active means well fitted activation curve with a large enough effect in the signal ratio in the repeat runs, not every such curve was filed as active; the % refers to the signal ratio; further: potency means the concentration at half of the fitted maximal effect)
Summary of the method: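 After 16 hours of compound treatment at 37 C, HepG2 cells with a stably integrated ARE-driven beta-lactamase reporter were loaded 2 hours at room temperature with LiveBLAzer B/G FRET substrate and fluorescence intensity measured.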

[6] = qHTS assay for small molecule activators of the heat shock response signaling pathway - cell viability counter screen (AID 743209); further: nearly all actives have a fitted effect of over 50% in size; further: potency means the concentration at half of the fitted maximal effect
Summary of the method: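 Same-well multiplex: after 2.5 h room-temperature incubation with LiveBLAzer B/G substrate and fluorescence reading, CellTiter-Glo reagent was added to HSE-bla HeLa cells that had received compound for 5 h at 37 C; luminescence read after 30 min.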

[7] = qHTS assay for small molecule activators of the heat shock response signaling pathway (AID 743210; active means well fitted activation curve with a large enough effect in the signal ratio in the repeat runs, with a control signal flat, not every such curve was filed as active; the % refers to the signal ratio; further: series mostly up to about 63 µM)
Summary of the method: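 Compound exposure lasted 5 h at 37 C in HeLa cells carrying a heat-shock-element-driven beta-lactamase reporter. Read-out: fluorescence intensity after 2.5 h room-temperature loading with LiveBLAzer B/G FRET substrate.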

[8] = qHTS assay to identify small molecule agonists of the peroxisome proliferator-activated receptor delta (PPARd) signaling pathway - cell viability counter screen (AID 743211); further: nearly all actives have a fitted effect of over 55% in size
Summary of the method: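 HEK293H PPARd-bla, 3000 cells/well; 5 h preincubation 37C/5% CO2; cpd in DMSO, 17 h 37C; B/G FRET substrate 2 h RT; CellTiter-Glo 30 min RT, luminescence.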

[9] = biological target: Peroxisome proliferator-activated receptor delta (Homo sapiens) (UniProt Q03181); assay: qHTS assay to identify small molecule agonists of the peroxisome proliferator-activated receptor delta (PPARd) signaling pathway (AID 743212; calls by dose curve;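 further: HEK293H cells with PPARd UAS beta-lactamase reporter GeneBLAzer system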; further: potency means the concentration at half of the fitted maximal effect)
Summary of the method: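 Beta-lactamase reporter readout: a ratiometric FRET signal from the LiveBLAzer substrate after 2 h at room temperature. Compound exposure at 37 °C in PPARδ-bla HEK293H cells driven by an upstream activator sequence.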

[10] = qHTS assay to identify small molecule antagonists of the peroxisome proliferator-activated receptor delta (PPARd) signaling pathway - cell viability counter screen (AID 743213); further: nearly all actives have a fitted effect of over 50% in size
Summary of the method: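 PPARd-bla HEK293H cells (3000/well) got compound plus 300 nM L165041 agonist for 17 h at 37 C. Viability in the same wells came from CellTiter-Glo luminescence after 30 min at room temperature.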

[11] = biological target: Peroxisome proliferator-activated receptor delta (Homo sapiens) (UniProt Q03181); assay: qHTS assay to identify small molecule antagonists of the peroxisome proliferator-activated receptor delta (PPARd) signaling pathway (AID 743215; active means well fitted inhibition curve with a large enough effect in the signal ratio in the repeat runs, not every such curve was filed as active; the % refers to the signal ratio;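 further: cells stimulated with agonist L165041 at 300 nM final during compound exposure; series mostly up to about 62 µM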)
Summary of the method: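 Fluorescence from cleaved LiveBLAzer B/G FRET substrate (2 h, room temperature) reports PPARd-driven beta-lactamase in HEK293H UAS-bla cells. Cells had been treated 17 h at 37 C with compound plus 300 nM final L165041.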

[12] = qHTS assay to identify small molecule agonists of the farnesoid-X-receptor (FXR) signaling pathway - cell viability counter screen (AID 743218); further: nearly all actives have a fitted effect of over 45% in size
Summary of the method: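 Readout: CellTiter-Glo luminescence, 30 min RT, multiplexed after the FXR-bla FRET reading. HEK 293T FXR-UAS-bla cells received compound 5 h post-plating and were incubated 16 h at 37 C.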

[13] = qHTS assay to identify small molecule antagonists of the farnesoid-X-receptor (FXR) signaling pathway - cell viability counter screen (AID 743221; active means well fitted cell-killing curve with a large enough effect in the repeat runs, not every such curve was filed as active; further: nearly all actives have a fitted effect of over 50% in size)
Summary of the method: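 Luminescence from CellTiter-Glo measures cytotoxicity in GeneBLAzer FXR-UAS-bla HEK 293T cells. Cells were exposed to compounds with 50 uM chenodeoxycholic acid (final) for 16 h at 37 C, in wells also used for the reporter readout.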

[14] = biological target: Vitamin D3 receptor (Homo sapiens) (UniProt P11473); assay: qHTS assay to identify small molecule agonists of the vitamin D receptor (VDR) signaling pathway (AID 743222; calls by dose curve)
Summary of the method: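 Following 4 h attachment at 37C, VDR-bla cells (2,000 per well) received DMSO-dissolved compounds or controls. After 16 h incubation, LiveBLAzer B/G FRET substrate was added and fluorescence read 2 h later at room temperature.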

[15] = biological target: Vitamin D3 receptor (Homo sapiens) (UniProt P11473); assay: qHTS assay to identify small molecule antagonists of the vitamin D receptor (VDR) signaling pathway (AID 743223; active means well fitted inhibition curve with a large enough effect in the signal ratio in the repeat runs, not every such curve was filed as active; the % refers to the signal ratio)
Summary of the method: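 Antagonist mode uses 1alpha,25-dihydroxyvitamin D3 at 3 nM final as stimulus. VDR-bla cells receive compounds in DMSO, incubate 16 h at 37C, then a beta-lactamase FRET substrate for 2 h at room temperature before fluorescence measurement.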

[16] = qHTS assay to identify small molecule agonists of the vitamin D receptor (VDR) signaling pathway - cell viability counter screen (AID 743224); further: nearly all actives have a fitted effect of over 50% in size; further: potency means the concentration at half of the fitted maximal effect
Summary of the method: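 In parallel with the bla FRET readout, cytotoxicity toward VDR-bla cells after 16 h compound exposure was assessed by CellTiter-Glo, with luminescence recorded after a 30 min room-temperature incubation.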

[17] = qHTS assay for small molecule agonists of the antioxidant response element (ARE) signaling pathway - cell viability counter screen (AID 743203; calls by dose curve; further: nearly all actives have a fitted effect of over 55% in size)
Summary of the method: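 Measured in the same wells as the beta-lactamase ARE reporter, this read-out is CellTiter-Glo luminescence from HepG2 ARE-bla cells given compounds for 16 hrs.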

[18] = biological target: Bile acid receptor (Homo sapiens) (UniProt Q96RI1); assay: qHTS assay to identify small molecule antagonists of the farnesoid-X-receptor (FXR) signaling pathway (AID 743217; active means well fitted inhibition curve with a large enough effect in the signal ratio in the repeat runs, not every such curve was filed as active; the % refers to the signal ratio)
Summary of the method: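 FRET fluorescence after 2 h room-temperature LiveBLAzer loading gives the readout. Prior step: FXR-bla HEK 293T cells, seeded and incubated 5 h, received test compounds plus 50 uM final CDCA for 16 h at 37 °C.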

[19] = biological target: Bile acid receptor (Homo sapiens) (UniProt Q96RI1); assay: qHTS assay to identify small molecule agonists of the farnesoid-X-receptor (FXR) signaling pathway (AID 743220; active means well fitted activation curve with a large enough effect in the signal ratio in the repeat runs, not every such curve was filed as active; the % refers to the signal ratio)
Summary of the method: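 FXR-UAS-bla HEK 293T cells carrying a UAS-driven beta-lactamase reporter were plated for 5 h at 37C/5% CO2, then exposed to DMSO-dissolved Tox21 10K compounds for 16 h at 37C. A LiveBLAzer B/G FRET substrate was loaded for 2 h at room temperature before fluorescence reading.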

Sequence of Vitamin D3 receptor (Homo sapiens) (P11473 whole entry, looked up): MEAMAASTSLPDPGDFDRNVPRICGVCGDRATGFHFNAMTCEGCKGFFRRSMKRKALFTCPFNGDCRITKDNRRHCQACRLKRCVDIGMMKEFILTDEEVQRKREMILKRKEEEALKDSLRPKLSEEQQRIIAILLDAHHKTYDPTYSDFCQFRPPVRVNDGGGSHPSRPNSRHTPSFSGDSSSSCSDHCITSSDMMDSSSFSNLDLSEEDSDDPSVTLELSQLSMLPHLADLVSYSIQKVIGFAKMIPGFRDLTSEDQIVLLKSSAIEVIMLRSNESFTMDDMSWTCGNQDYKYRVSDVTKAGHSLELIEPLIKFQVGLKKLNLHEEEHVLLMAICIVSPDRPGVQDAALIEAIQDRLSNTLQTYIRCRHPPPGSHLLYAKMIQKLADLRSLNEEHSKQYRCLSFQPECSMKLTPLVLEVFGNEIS
Sequence of Peroxisome proliferator-activated receptor gamma (Homo sapiens) (P37231 whole entry, looked up): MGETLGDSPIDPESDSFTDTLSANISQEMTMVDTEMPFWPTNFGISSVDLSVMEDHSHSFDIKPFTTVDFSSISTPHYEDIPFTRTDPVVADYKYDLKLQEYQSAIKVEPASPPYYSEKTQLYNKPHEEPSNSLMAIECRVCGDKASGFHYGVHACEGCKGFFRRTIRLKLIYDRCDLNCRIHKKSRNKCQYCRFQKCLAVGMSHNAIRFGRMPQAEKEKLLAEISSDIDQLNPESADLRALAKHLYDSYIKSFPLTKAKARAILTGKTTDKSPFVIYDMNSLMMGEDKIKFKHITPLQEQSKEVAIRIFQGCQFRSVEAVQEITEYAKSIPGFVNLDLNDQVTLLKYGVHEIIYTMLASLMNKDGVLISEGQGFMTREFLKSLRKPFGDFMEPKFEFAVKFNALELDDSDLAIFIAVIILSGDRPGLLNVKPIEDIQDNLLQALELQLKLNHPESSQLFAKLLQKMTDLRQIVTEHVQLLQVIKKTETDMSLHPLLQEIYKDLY
Sequence of Bile acid receptor (Homo sapiens) (Q96RI1 whole entry, looked up): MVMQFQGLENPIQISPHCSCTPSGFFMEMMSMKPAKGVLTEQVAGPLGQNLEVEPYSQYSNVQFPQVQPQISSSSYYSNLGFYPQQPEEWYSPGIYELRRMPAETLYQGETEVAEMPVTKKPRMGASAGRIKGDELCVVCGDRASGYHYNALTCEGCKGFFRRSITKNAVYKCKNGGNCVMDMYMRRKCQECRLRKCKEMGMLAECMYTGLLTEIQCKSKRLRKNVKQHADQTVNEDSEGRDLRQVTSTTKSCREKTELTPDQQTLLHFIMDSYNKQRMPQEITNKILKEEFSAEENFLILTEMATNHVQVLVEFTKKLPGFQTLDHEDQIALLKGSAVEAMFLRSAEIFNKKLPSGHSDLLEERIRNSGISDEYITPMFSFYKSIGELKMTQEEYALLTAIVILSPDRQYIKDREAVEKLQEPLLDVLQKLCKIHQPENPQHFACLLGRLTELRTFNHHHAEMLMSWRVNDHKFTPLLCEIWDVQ
Sequence of Peroxisome proliferator-activated receptor delta (Homo sapiens) (Q03181 whole entry, looked up): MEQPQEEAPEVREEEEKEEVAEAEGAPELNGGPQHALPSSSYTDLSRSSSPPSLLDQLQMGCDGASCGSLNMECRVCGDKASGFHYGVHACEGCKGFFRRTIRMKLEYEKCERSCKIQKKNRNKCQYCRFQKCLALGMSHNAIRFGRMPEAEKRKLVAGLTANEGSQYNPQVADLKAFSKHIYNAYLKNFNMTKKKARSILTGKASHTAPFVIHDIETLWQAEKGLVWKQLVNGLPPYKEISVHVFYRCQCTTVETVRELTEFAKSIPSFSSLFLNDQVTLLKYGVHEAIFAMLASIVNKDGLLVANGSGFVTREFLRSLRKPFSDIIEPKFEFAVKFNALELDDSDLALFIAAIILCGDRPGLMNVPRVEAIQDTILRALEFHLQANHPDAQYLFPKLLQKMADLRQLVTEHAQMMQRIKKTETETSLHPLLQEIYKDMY
Sequence of Aryl hydrocarbon receptor (Homo sapiens) (P35869 whole entry, looked up): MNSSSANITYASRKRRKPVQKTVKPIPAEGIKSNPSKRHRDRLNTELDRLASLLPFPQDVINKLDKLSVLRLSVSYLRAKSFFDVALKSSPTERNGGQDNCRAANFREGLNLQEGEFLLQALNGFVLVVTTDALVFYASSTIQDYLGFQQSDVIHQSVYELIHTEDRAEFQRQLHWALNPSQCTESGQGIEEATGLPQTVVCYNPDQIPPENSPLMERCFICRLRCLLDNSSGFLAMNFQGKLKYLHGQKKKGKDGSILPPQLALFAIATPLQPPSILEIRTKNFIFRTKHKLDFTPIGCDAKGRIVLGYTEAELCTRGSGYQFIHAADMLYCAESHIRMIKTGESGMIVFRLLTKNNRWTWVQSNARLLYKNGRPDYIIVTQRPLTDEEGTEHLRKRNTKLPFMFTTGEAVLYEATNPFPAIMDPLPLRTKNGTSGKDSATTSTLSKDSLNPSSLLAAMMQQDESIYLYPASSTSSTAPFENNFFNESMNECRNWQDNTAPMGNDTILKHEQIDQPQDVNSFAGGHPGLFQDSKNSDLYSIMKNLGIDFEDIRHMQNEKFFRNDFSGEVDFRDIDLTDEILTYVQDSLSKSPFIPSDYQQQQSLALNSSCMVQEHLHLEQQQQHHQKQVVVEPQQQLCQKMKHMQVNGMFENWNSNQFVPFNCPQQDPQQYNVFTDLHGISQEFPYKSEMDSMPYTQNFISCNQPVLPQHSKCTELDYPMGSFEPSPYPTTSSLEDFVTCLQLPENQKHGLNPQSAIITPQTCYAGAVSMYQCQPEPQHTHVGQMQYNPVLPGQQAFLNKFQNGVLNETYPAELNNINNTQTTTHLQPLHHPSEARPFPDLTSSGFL

| Structure (SMILES) | Potency [1] | Potency [2] | Potency [3] | Potency [4] | Potency [5] | Potency [6] | Potency [7] | Potency [8] | Potency [9] | Potency [10] | Potency [11] | Potency [12] | Potency [13] | outcome [14] | outcome [15] | Potency [16] | Potency [17] | Potency [18] | Potency [19] |
| --- | --- | --- | --- | --- | --- | --- | --- | --- | --- | --- | --- | --- | --- | --- | --- | --- | --- | --- | --- |
| O=C(NCCCN1CCOCC1)c1ccc(Cl)cc1 | inactive | inactive | inactive | inactive | inactive | inactive | inactive | inactive | inactive | inactive | inactive | inactive | inactive | inactive | inactive | inactive |  |  |  |
| CCCc1c(OCCCOc2ccc(OCC(=O)O)cc2)ccc(C(C)=O)c1O | inactive | inactive | 0.275 µM (active) | inactive | inactive | inactive | inactive |  | 0.011 µM (active) |  |  |  | inactive |  | inactive | inactive | inactive | inactive |  |
| CCCCOC(=O)CCS | inactive | inactive | inactive | inactive | inactive | inactive |  | inactive | inactive | inactive |  | inactive | inactive | inactive |  | inactive | inactive |  | inactive |
| CCCCCCCC/C=C\CCCCCCCC(=O)OC(CO)CO | inactive | inactive | inactive | inactive |  | 43.6 µM (active) |  |  |  | inactive |  | inactive | inactive |  |  | inactive |  |  |  |
| O=C(O)c1snc(Cl)c1Cl | 61.1 µM (active) | inactive | inactive |  | inactive | inactive |  | inactive | inactive | inactive | inactive | inactive | inactive | inactive | inactive | inactive | inactive | inactive | inactive |
| CCCCCCCCCCCC(=O)[O][Sn]([CH2]CCC)([CH2]CCC)[O]C(=O)CCCCCCCCCCC | inactive | inactive | inactive |  | 2.11 µM (active) |  |  | inactive | inactive |  |  |  |  |  |  | 23.7 µM (active) |  |  |  |
| C=CC(C)=CCC=C(C)C | inactive | inactive | inactive | inactive |  | inactive |  | inactive |  | inactive |  |  |  | inactive | inactive | inactive | inactive |  |  |
| CCOC(=O)c1ccccc1C | inactive | inactive | inactive | inactive |  | inactive | inactive | inactive |  | inactive |  |  |  |  |  | inactive | inactive | inactive | inactive |
| CC(C)(O)c1ccccc1CC[C@@H](SCC1(CC(=O)O)CC1)c1cccc(/C=C/c2ccc3ccc(Cl)cc3n2)c1 | 23.7 µM (active) | inactive | inactive |  |  | inactive | inactive | inactive | inactive | inactive | inactive | inactive | inactive | inactive |  | inactive | inactive | inactive | inactive |
| CC1=CC(=O)CC(C)(C)C1(O)/C=C/C(C)=C\C(=O)O (centres undefined) | inactive | inactive | inactive | inactive | inactive | inactive | inactive | inactive | inactive | inactive | inactive | inactive | inactive | inactive | inactive | inactive |  | inactive | inactive |
